# This is a sample that favours compounds with a hit; in the whole collection about 2.1% have one here.
# MsrA inhibitor: bovine MsrA enzyme inhibitors, primary screen, biochemical, absorbance, HTS | Methionine sulfoxide reductase A (Bos taurus) | purified bovine MsrA, absorbance read-out | inhibition, % at 15.5 µM | 360,000 tested, 0.75% active | AID 651718, 2012; in the data active means inhibition above about 4.5%;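 further: 0% = vehicle wells with enzyme and 100% = reference inhibitor wells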
# bovine MsrA act: bovine MsrA enzyme activators, primary screen, biochemical, absorbance, HTS; 360,000 tested, 0.3% active; purified bovine MsrA, absorbance read-out; AID 602163, 2012; activation, % at 10.6 µM; in the data active means activation above about 7.5%;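 further: 0% = vehicle and 100% = reference activator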
# ABCB6 inh 2: ABCB6 transporter inhibitors, primary screen, K562-ABCB6 cells, flow cytometry, MLPCN library; K562-ABCB6 porphyrin accumulation, 1 h; active compounds read low; 360,000 tested, 0.19% active; fluorescence ratio to DMSO, % at 10 µM; AID 602162, 2011;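 active means fluorescence ratio to DMSO below 75%, the collection mean minus 3 SD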;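 further: signal is porphyrin accumulated inside mitochondria; 100% equals median channel fluorescence of DMSO control wells; lower ratio means ABCB6 inhibition with less porphyrin fluorescence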
# SMARCA2 act: SMARCA2 (BRM) function activators, primary screen, cell-based, luminescence, high throughput. activation, % at 9.1 µM. 370,000 tested, 1% active. MG213 cells, MMTV-luciferase reporter, dexamethasone, overnight; in the data active means activation above about 7.8%;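 further: 0% = vehicle wells and 100% = reference activator wells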
# SMARCA2 conf: SMARCA2 (BRM) function activators, confirmation, cell-based, luminescence, triplicate | AID 652260, 2013 | MG213 cells, MMTV-luciferase with dexamethasone, overnight; MG213 cells expressing E1A, Rb sequestered; DMSO wells 0%, reference activator 100% | 3,500 tested, 30% active | shares compounds with SMARCA2 act | activation, % at 9.1 µM;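 active means activation above its plate's cutoff, the mean activation of tested wells plus 3 SD, cut at about 7.9% in these data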
# VP16 Luc act: GAL4-VP16 luciferase reporter activation, counter-screen for SMARCA2 (BRM) activator project, cell-based, pG5luc, luminescence, high throughput | AID 686939, 2013 | 3,500 tested, 41% active | HEK293 GAL4-VP16 pG5luc reporter; scaled: DMSO wells 0%, SAHA wells 100% | activation, % at 9.1 µM | shares compounds with SMARCA2 act;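 active means activation above the solvent-only control well mean plus 3 SD, averaged across control plates, cut at about 5.2% in these data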
# The depositor's hits bear a star; / = no result shown.
SMILES,MsrA inhibitor,bovine MsrA act,ABCB6 inh 2,SMARCA2 act,SMARCA2 conf,VP16 Luc act
O=C(Cc1cc(=O)[nH][nH]1)N/N=C/c1ccccc1C(F)(F)F,/,/,/,3,/,/
Cc1ccccc1NC(=S)NNC(=O)c1ccoc1C,-1,-1,102,2,/,/
Cc1nc2cc3nc(C)sc3cc2s1,-1,-3,98,9.0*,8.7*,6.7*
COc1ccc(C(=O)NC(=O)Nc2cc(C)ccn2)cc1,0,-7,103,12*,2,4
C/C(=N\NC(=O)c1cnccn1)c1ccc([N+](=O)[O-])cc1,2,-2,97,9.6*,4,3
COc1ccc(C(=O)NCC(=O)N2CCN(c3ncccn3)CC2)cc1OC,0,1,99,8.0*,4,-1
CCN1CCCCC(NC(=O)c2ccc(C)cc2)C1=O (stereo not drawn),/,/,/,-5,/,/
CC(=O)N/C(N)=N/c1nc2cc(C)ccc2o1,0,-1,93,8.9*,6,9.6*
C#CCNC(=O)C[C@H]1C[C@@]2(C(=O)OC)C(=C[C@H](COCc3ccccc3)O[C@@H]2C)N(Cc2ccc(Cl)cc2Cl)C1=O,/,/,/,1,/,/
O=C1CSc2ccc(C(=O)N3CCCC(C(=O)N4CCCN(Cc5ccccc5)CC4)C3)cc2N1 (stereo not drawn),/,/,/,-1,/,/
Cc1cnc(NC(=O)CCCc2nc3ccccc3s2)s1,0,-4,100,27*,29*,-1
COc1c(C(=O)Nc2nccs2)ccc2ccccc12,1,-3,96,10*,10*,11*
CC(C)CCn1c(Sc2nc3ccccc3o2)nc2c1c(=O)[nH]c(=O)n2C,-1,-1,98,8.1*,2,5
COc1ccc(C(=O)Nc2nc3ccccc3[nH]2)cc1OC,0,-3,103,11*,6,10*
CC1CCCN(S(=O)(=O)c2ccc(C(=O)Nc3ccccc3-c3nc4ccccc4[nH]3)cc2)C1 (stereo not drawn),0,0,101,0,/,/
O=c1c2ccccc2nnn1CSc1ncnc2ccccc12,0,-2,95,1,/,/
Nn1c(SCC(=O)Nc2ccccc2-c2ccccc2)nnc1-c1n[nH]c2c1CCC2,/,/,/,0,/,/
CC(C)[C@H](N)C(=O)N[C@@H](Cc1ccccc1)C(=O)N1CCC2CCN(S(=O)(=O)c3ccccc3)CC21 (stereo partly drawn),/,/,/,-2,/,/
COc1ccc(NC(=O)C2CCCN(c3ncccn3)C2)cc1 (stereo not drawn),1,-1,99,8.4*,6,5.2*
O=C(Nc1ccc(NC(=O)c2ccc([N+](=O)[O-])o2)cc1Cl)c1ccco1,1,1,111,3,/,/
N#Cc1cccc(NC(=O)OCCN2C(=O)CCC23CCC(c2ccccc2)CC3)c1 (stereo not drawn),/,/,/,-4,/,/
COc1ccc(CSc2nnc(SCc3ccccc3)s2)cc1,/,/,/,8.7*,1,2
CCCCn1c(N)c(N(CCOC)C(=O)c2ccc(N3CCCC3=O)cc2)c(=O)[nH]c1=O,0,-1,97,-3,/,/
O=C(/C=C/c1ccc(O)cc1)c1ccc(O)cc1O,3,-6,97,8.1*,11*,1
O=C(Nc1ccc(NC(=O)C2CC2)nc1)c1ccccc1F,-1,-2,101,8.6*,8,5.3*
COc1ccc(NC(=O)C2Cc3c(-c4ccc(NC(C)=O)cc4)ccnc3O2)cn1 (stereo not drawn),0,-4,102,-2,/,/
C=CCc1ccccc1OCC(O)CN1CCN(C(=O)OCC)CC1 (stereo not drawn),0,-4,94,2,/,/
O=C(Cc1ccccc1)Nc1nc(-c2cccs2)cs1,0,-8,89,11*,3,6.4*
CCN=C1S/C(=C\c2cn(CC(=O)NCc3ccco3)c3ccccc23)C(=O)N1CC,1,-3,100,8.1*,9.9*,4
COc1ccc2c(c1)CN1CN(Cc3ccccc3)S(=O)(=O)CC21 (stereo not drawn),/,/,/,-2,/,/
